Laboratory results taken from PubChem BioAssay (NCI).
Compounds without any hit were thinned out: in the full panel of roughly 79,000, 15% have a hit. Values without a mark were called inactive. The source made the active and inactive calls. Cut-off read from the data, not from the text of the source: active = growth inhibition above about 70%; inactive = the rest.

Key:
[1] = NCI Yeast Anticancer Drug Screen. Data for the rad50 strain (AID 155);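 note: 0% = growth of vehicle-only cultures of the same strain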; conditions: S. cerevisiae rad50 strain growth inhibition, active compounds read high
Procedure, shortened: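 DNA repair mutant yeast, compound exposure, growth read-out; inhibition is taken relative to vehicle.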

[2] = NCI Yeast Anticancer Drug Screen. Data for the mec2-1 strain (AID 157); conditions: S. cerevisiae mec2-1 strain, active compounds read high
Procedure, shortened: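 Each compound was tested on mec2-1 yeast, a strain altered in DNA damage repair or cell cycle control. Growth inhibition is reported relative to vehicle.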

[3] = NCI Yeast Anticancer Drug Screen. Data for the sgs1 mgt1 strain (AID 161);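 note: 0% = growth of cultures given vehicle only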; conditions: S. cerevisiae sgs1 mgt1 strain, active compounds read high
Procedure, shortened: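 Mutant yeast exposed to compound; growth scored against vehicle-only wells.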

[4] = NCI Yeast Anticancer Drug Screen. Data for the cln2 rad14 strain (AID 165);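 note: 0% = growth equal to vehicle treated cultures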; conditions: S. cerevisiae cln2 rad14 strain, active compounds read high
Procedure, shortened: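 Test compounds were added to cln2 rad14 yeast cultures; inhibition of growth was then determined by comparison with vehicle treatment.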

[5] = NCI Yeast Anticancer Drug Screen. Data for the bub3 strain (AID 167); conditions: S. cerevisiae bub3 mutant strain, active compounds read high
Procedure, shortened: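 In this screen, a yeast mutant lacking normal mitotic checkpoint function is challenged with compound. Relative growth versus vehicle gives the inhibition value.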

[6] = NCI Yeast Anticancer Drug Screen. Data for the mlh1 rad18 strain (AID 175); conditions: S. cerevisiae mlh1 rad18 strain growth inhibition, active compounds read high
Procedure, shortened: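 Inhibition values reflect reduced growth of mutant yeast versus vehicle-treated controls following compound exposure; the mutations affect DNA damage repair.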

[7] = at 5.0 µM (retest, dose inferred, filed as 0.5)
[8] = at 50.0 µM (retest, dose inferred, filed as 5.0)

| SMILES | growth inhibition [1, 7] | growth inhibition [1, 8] | growth inhibition ([1]; at 50.0 µM) | growth inhibition [2, 7] | growth inhibition [2, 8] | growth inhibition ([2]; at 50.0 µM) | growth inhibition [3, 7] | growth inhibition [3, 8] | growth inhibition ([3]; at 50.0 µM) | growth inhibition [4, 7] | growth inhibition [4, 8] | growth inhibition ([4]; at 50.0 µM) | growth inhibition [5, 7] | growth inhibition [5, 8] | growth inhibition ([5]; at 50.0 µM) | growth inhibition [6, 7] | growth inhibition [6, 8] | growth inhibition ([6]; at 50.0 µM) |
| --- | --- | --- | --- | --- | --- | --- | --- | --- | --- | --- | --- | --- | --- | --- | --- | --- | --- | --- |
| CC(=O)N[C@H]1CC[C@H]2[C@@H]3CCC4=CC(=O)CC[C@]4(C)[C@H]3CC[C@]12C | 5% | 94% (active) | 33.2% | -11% | 95% (active) | 94.5% (active) | 10% | -10% | 94.2% (active) | -8% | 97% (active) | 79.5% (active) | -1% | 97% (active) | 98% (active) | -4% | 95% (active) | 93.8% (active) |
| Cc1ccccc1Sc1ncnc2ccccc12 | 2% | 34% | 85.5% (active) | 3% | 49% | 73.8% (active) | -13% | 70% (active) | 55.5% | 1% | -1% | 5.45% | -5% | 7% | 37.6% | -7% | 48% | 70.9% (active) |
| c1cc2ccc1C1NCCCN1CCN1CCCNC1c1ccc(cc1)C1NCCCN1CCN1CCCNC21 (stereo unspecified) | 3% | -11% | -8.3% | -19% | -2% | -22.6% | -14% | 3% | -2% | -25% | -8% | 53.2% | -1% | -1% | 4.1% | -28% | -14% | -31.4% |
| COC(=O)/C(=C\c1cn(C(C)=O)c2ccccc12)P(=O)(OC)OC | 9% | 21% | 41.8% | 5% | 70% (active) | 62.6% | 2% | 51% | 70.8% (active) | 31% | 38% | 63.9% | -24% | 73% (active) | 78.5% (active) | 16% | 69% | 75.8% (active) |
| O=[N+]([O-])c1ccccc1N=Nc1c(O)[nH]c2ccc(S(=O)(=O)O)cc12 | 73% (active) | 96% (active) | 97.7% (active) | 36% | 87% (active) | 97.8% (active) | 68% | 93% (active) | 95.9% (active) | 85% (active) | 94% (active) | 95.6% (active) | 87% (active) | 97% (active) | 97.8% (active) | 90% (active) | 98% (active) | 98.4% (active) |
| Clc1cc2ccccc2c2ccccc12 | 0% | 62% | 84.6% (active) | -3% | 21% | 10.8% | -3% | 32% | 75.2% (active) | -3% | 6% | -51.7% | -2% | 64% | 77.3% (active) | -1% | 84% (active) | 93.2% (active) |
| CNc1nc(N)nc(N(C)c2ccc(Br)cc2)c1N=O | 22% | 71% (active) | 68.2% | 40% | 58% | 12.3% | 11% | 32% | 17.6% | 16% | 33% | -30.7% | 20% | 64% | 21.2% | 36% | 79% (active) | 43.9% |
| CCOC(=O)c1sc(N/N=C2\NC(=O)/C(=C/c3ccc([N+](=O)[O-])cc3)S2)nc1C | 13% | 74% (active) | 92.8% (active) | 10% | 90% (active) | 73.9% (active) | 12% | 92% (active) | 97.7% (active) | -4% | 87% (active) | 87.1% (active) | -26% | 92% (active) | 95.3% (active) | 22% | 92% (active) | 96.2% (active) |
| CC(=O)/C(=C\c1ccc(N(C)C)cc1)C(C)=[N+](C)C(=O)c1c(/[N+](C)=C(C)\C(=C\c2ccc(N(C)C)cc2)C(C)=O)ncn1C | 31% | 47% | 87.7% (active) | 14% | 70% (active) | 7.45% | 47% | 66% | 77.3% (active) | -5% | 43% | 24.7% | 10% | 43% | 43.4% | 49% | 53% | 85% (active) |
| CC1CCC(=NNC(N)=O)CC1 (stereo unspecified) | -1% | -6% | 3.9% | -11% | -2% | -10.9% | -1% | -4% | 2.45% | -5% | -1% | 34.9% | -3% | -3% | 9.5% | -1% | -4% | -19.2% |
| CC(=O)N(C1=C(Cl)C(=O)c2ccccc2C1=O)c1ccc(F)cc1 | 28% | 99% (active) | 98.8% (active) | 39% | 98% (active) | 99.3% (active) | 35% | 99% (active) | 99.4% (active) | 13% | 98% (active) | 94.4% (active) | 57% | 99% (active) | 97.4% (active) | 39% | 99% (active) | 99.4% (active) |
| O=[N+]([O-])c1ccc2nc(-c3ccccn3)[nH]c2c1 | -2% | 27% | 86.3% (active) | 1% | 5% | 87% (active) | -13% | 17% | 73.6% (active) | -12% | -3% | 77.3% (active) | -25% | 16% | 88.6% (active) | -38% | 42% | 88.5% (active) |
